Molecules are shown by their SMILES. Values joined by “and” are separate entries in the source; they are usually repeats but may differ in a detail not shown here. Equal entries are not always repeated. Inconclusive results are not listed. A structure can be active in one record and inactive in another. Active and inactive are the calls of the source. Calls come from the whole dose curve; as a rule, active = well fitted curve in the direction sought with a large enough effect in the repeat runs; inconclusive = weak or mixed curves; inactive = no such curve, though single readings can be large; an effect the other way counts as inactive or inconclusive.

Test [1] is described as follows: qHTS RealTime-Glo MT Cell Viability Assay in HepG2 cells - 40 hour (AID 1224870). Note: nearly all actives have a fitted effect of over 50% in size. Summed up:
(§1)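 HepG2 cells (600/well) mixed with RealTime-Glo MT reagent, settled 5 h at 37 C/5% CO2 before compound addition. Nonlytic NanoLuc luminescence from viable-cell prosubstrate reduction read repeatedly during 40 h treatment at 37 C.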

Test [2] in a line: A CellTox Green Cytotoxicity Assay to monitor cytotoxicity in HEK293 cells - 40 hour (AID 1224871). Note: nearly all actives have a fitted effect of over 45% in size. Note: potency is the fitted concentration of half-maximal effect. Summed up: (§2)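 Fluorescence intensity, read at 0, 8, 16, 24, 32 and 40 h of compound treatment, reflected dye binding to DNA of dead HEK293 cells; compounds (23 nL, DMSO) were added 5 h after plating cells with reagent.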
A short description of test [3]: qHTS RealTime-Glo MT Cell Viability Assay in HEK293 cells - 16 hour (AID 1224872). Note: nearly all actives have a fitted effect of over 50% in size. Note: potency is the fitted concentration of half-maximal effect. Summed up:
(§3)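 HEK293 cells were seeded at 600 cells/well together with NanoLuc luciferase and cell-permeant prosubstrate, preincubated 5 h at 37 C/5% CO2, then given compound in DMSO by pintool. Luminescence from viable-cell prosubstrate reduction was read repeatedly over 40 h.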
On the technique in general: In qHTS, concentration-response curves come from the screen itself.

Test [4] is described as follows: qHTS RealTime-Glo MT Cell Viability Assay in HepG2 cells - 8 hour (AID 1224873). Note: nearly all actives have a fitted effect of over 55% in size. Summed up: as §1
A short description of test [5]: qHTS RealTime-Glo MT Cell Viability Assay in HEK293 cells - 40 hour (AID 1224874). Note: nearly all actives have a fitted effect of over 50% in size. Note: potency is the fitted concentration of half-maximal effect. The following applies: RealTime-Glo luminescence; max response: stronger effect = lower value. Summed up:
(§4)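 Viable HEK293 cells reduce a cell-permeant prosubstrate; the product diffuses out and is consumed by NanoLuc in the medium to give light. Compounds went in after a 5 h incubation and plates were read over the treatment course.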

Test [6] in a line: A CellTox Green Cytotoxicity Assay to monitor cytotoxicity in HEK293 cells - 24 hour (AID 1224875). Note: series mostly up to about 77 µM; nearly all actives have a fitted effect of over 45% in size. Summed up: as §2
Test [7] is described as follows: A CellTox Green Cytotoxicity Assay to monitor cytotoxicity in HepG2 cells - 16 hour (AID 1224876). Note: nearly all actives have a fitted effect of over 45% in size. Summed up: (§5)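 Using 1536-well format, dye-containing HepG2 suspension was seeded, allowed 5 h at 37 C/5% CO2, dosed by pintool with compounds, positive and negative controls, and imaged for fluorescence across 40 h.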
Test [8] can be described thus: qHTS RealTime-Glo MT Cell Viability Assay in HepG2 cells - 32 hour (AID 1224877). Note: nearly all actives have a fitted effect of over 55% in size. Summed up: (§6)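 HepG2 cells were seeded at 600 cells/well together with NanoLuc luciferase and a cell-permeant prosubstrate, preincubated 5 h at 37 C/5% CO2, then pin-dosed with compounds in DMSO. Nonlytic luminescence from viable cells was read at each time point.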
Test [9] can be described thus: A CellTox Green Cytotoxicity Assay to monitor cytotoxicity in HepG2 cells - 24 hour (AID 1224878). Note: nearly all actives have a fitted effect of over 45% in size. Note: potency is the fitted concentration of half-maximal effect. Summed up: as §5
Test [10] is described as follows: A CellTox Green Cytotoxicity Assay to monitor cytotoxicity in HepG2 cells - 40 hour (AID 1224879). Note: nearly all actives have a fitted effect of over 40% in size. Note: potency is the fitted concentration of half-maximal effect. Summed up: as §5
A short description of test [11]: A CellTox Green Cytotoxicity Assay to monitor cytotoxicity in HEK293 cells - 32 hour (AID 1224881). Note: nearly all actives have a fitted effect of over 40% in size. Summed up: as §2
Test [12] in a line: A CellTox Green Cytotoxicity Assay to monitor cytotoxicity in HepG2 cells - 0 hour (AID 1224882). Note: nearly all actives have a fitted effect of over 35% in size. Summed up: as §5
Test [13] can be described thus: A CellTox Green Cytotoxicity Assay to monitor cytotoxicity in HepG2 cells - 32 hour (AID 1224883). Note: nearly all actives have a fitted effect of over 50% in size. Note: potency is the fitted concentration of half-maximal effect. Summed up: as §5
A short description of test [14]: A CellTox Green Cytotoxicity Assay to monitor cytotoxicity in HEK293 cells - 8 hour (AID 1224884). Note: nearly all actives have a fitted effect of over 35% in size. Summed up:
as §2

A short description of test [15]: qHTS RealTime-Glo MT Cell Viability Assay in HepG2 cells - 16 hour (AID 1224885). Note: nearly all actives have a fitted effect of over 50% in size. Summed up:
as §6

Test [16] can be described thus: qHTS RealTime-Glo MT Cell Viability Assay in HEK293 cells - 24 hour (AID 1224886). Note: nearly all actives have a fitted effect of over 50% in size. Note: potency is the fitted concentration of half-maximal effect. Summed up: as §3
Test [17] can be described thus: qHTS RealTime-Glo MT Cell Viability Assay in HEK293 cells - 8 hour (AID 1224887). Summed up:
as §4

The nature of test [18]: A CellTox Green Cytotoxicity Assay to monitor cytotoxicity in HEK293 cells - 16 hour (AID 1224888). Note: nearly all actives have a fitted effect of over 35% in size. Summed up:
as §2

Test [19] is described as follows: qHTS RealTime-Glo MT Cell Viability Assay in HepG2 cells - 0 hour (AID 1224889). Note: nearly all actives have a fitted effect of over 50% in size. Note: potency is the fitted concentration of half-maximal effect. Summed up: as §6
Test [20] in a line: qHTS RealTime-Glo MT Cell Viability Assay in HEK293 cells - 0 hour (AID 1224880). Summed up:
as §4
% is set by controls: 0 for no effect and ±100 for the full control effect.

In the case of `Cc1cnc(NC(=O)C2=C(O)c3ccccc3S(=O)(=O)N2C)s1`, the compound was classed as inactive in test [1], in [4] and in [8]. In addition, the Potency entry in test [2], in test [3], in test [6], in test [7], in test [9] and in test [10] was “inactive” in each case. The Potency result in test [11], in [12], in [13], in [14], in test [15] and in test [16] was “inactive” each time. For the same compound, the Potency entry in test [17], in test [18] and in test [19] was “inactive” each time. Also, in test [5], the max response was 6.82% (inactive) and -5.33% (inactive) and 4.88% (inactive).

As to `CC(C)(C)NCC(O)c1ccc(O)c(CO)c1` (centres undefined), the result in [1], in test [4] and in test [8] was inactive. The Potency result in [2], in test [3], in test [6], in test [7], in test [9] and in test [10] was “inactive” in each case. The Potency result in [20], in test [11], in test [12], in test [13], in test [14] and in test [15] was “inactive” each time. Moreover, the Potency entry in test [16], in [17], in test [18] and in [19] was “inactive” in each case. In addition, the max response in test [5] is 9.56% (inactive) and 4.37% (inactive).

Regarding `Cc1c(N(C)C)c(=O)n(-c2ccccc2)n1C`, the compound was called inactive in test [1], in [4] and in test [8]. For the same compound, the Potency result in test [2], in test [3], in test [7], in [9], in test [10] and in test [20] was “inactive” each time. Besides, the Potency entry in test [11], in test [12], in test [13], in [14], in test [15] and in test [17] was “inactive” each time. The Potency entry in test [18] and in test [19] was “inactive” throughout. Besides, the max response in test [5] was 8.84% (inactive) and 0.672% (inactive) and 6.67% (inactive).

Take `O=C1OC(c2ccc(O)cc2)(c2ccc(O)cc2)c2ccccc21`: the compound was called inactive in test [1], in test [4] and in test [8]. Also, the Potency entry in test [2], in [3], in test [6], in test [7], in [9] and in [10] was “inactive” throughout. For the same compound, the Potency result in test [20], in test [12], in test [13], in test [14], in test [15] and in test [17] was “inactive” throughout. Also, the Potency entry in test [18] and in test [19] was “inactive” each time. Moreover, the max response in test [5] was -0.757% (inactive).

For `CC(C)=CCC/C(C)=C/CO`, the call in [1], in [4] and in [8] was inactive. The Potency result in test [2], in test [3], in test [6], in test [7], in test [9] and in [10] was “inactive” in each case. The Potency result in [11], in test [12], in test [13], in test [14], in test [15] and in test [16] was “inactive” in each case. Besides, the Potency result in test [17], in test [18] and in test [19] was “inactive” each time. For the same compound, the max response in test [5] is 7.58% (inactive) and 13.8% (inactive) and -0.309% (inactive).

For the compound `NCCNc1cccc2ccccc12`, the compound was called inactive in test [1], in test [4] and in [8]. Moreover, the Potency entry in test [2], in [6], in test [7], in test [11], in [12] and in [14] was “inactive” each time. For the same compound, the Potency entry in test [15], in test [17], in test [18] and in test [19] was “inactive” each time. For the same compound, the Potency is 54.9 µM (active) and 47.8 µM (active) and inactive in test [3]; 54.9 µM (active) and 53.6 µM (active) in test [5]; 53.6 µM (active) and inactive in test [9]; 53.6 µM (active) and inactive in [10]; 53.6 µM (active) and inactive in [13]; 48.9 µM (active) and 47.8 µM (active) and inactive in test [16]. In addition, the max response in test [5] is 0.781% (inactive).

With `CCCCOCCOCCOC(C)=O`, the compound was classed as inactive in [1], in test [4] and in [8]. Moreover, the Potency result in [2], in [3], in test [7], in test [9], in [10] and in [20] was “inactive” in each case. Further, the Potency entry in [11], in test [12], in test [13], in test [14], in [15] and in test [17] was “inactive” each time. The Potency entry in test [18] and in [19] was “inactive” in each case. For the same compound, the max response in test [5] is 7.04% (inactive) and 1.04% (inactive).

As for `C[C@]12C=CC(=O)C=C1CC[C@@H]1[C@@H]2C(=O)C[C@@]2(C)[C@H]1CC[C@]2(O)C(=O)CO`, the compound was called inactive in test [1], in test [4] and in [8]. Moreover, the Potency entry in test [2], in test [3], in [6], in [7], in test [9] and in [10] was “inactive” each time. Moreover, the Potency result in [12], in test [13], in [14], in test [15], in test [16] and in [17] was “inactive” in each case. Besides, in test [18], the Potency entry was “inactive”. Also, the max response in test [5] was -10.3% (inactive) and 0.237% (inactive) and 8.61% (inactive). In [19], the Potency was 22 µM (active) and 17.4 µM (active).

As to `NC(N)=NC(N)=NCCc1ccccc1`, the call in [1], in [4] and in [8] was inactive. Also, the Potency entry in test [2], in test [3], in test [6], in test [7], in [9] and in test [10] was “inactive” throughout. Also, the Potency result in test [20], in [12], in [13], in test [14], in [15] and in test [16] was “inactive” throughout. Further, the Potency result in test [17], in test [18] and in test [19] was “inactive” throughout. Also, the Potency in [5] was 6.16 µM (active).

Turning to `COc1cc2c(c(OC)c1OC)-c1ccc(OC)c(=O)cc1[C@@H](NC(C)=O)CC2`, the outcome in [1], in test [4] and in test [8] was inactive. Moreover, the Potency in test [2] is 34.3 µM (active) and inactive; in test [5], 0.0216 µM (active); in [10], 54.3 µM (active) and inactive; in [13], 60.9 µM (active) and inactive. Also, the Potency result in test [3], in test [6], in [7], in [9], in test [12] and in test [14] was “inactive” in each case. Moreover, the Potency result in test [15], in [16], in test [17], in test [18] and in [19] was “inactive” each time.

As to `CCc1cc(C(N)=S)ccn1`, the result in test [1], in test [4] and in test [8] was inactive. Moreover, the Potency result in test [2], in [3], in test [6], in test [7], in [9] and in test [10] was “inactive” in each case. Further, the Potency entry in [20], in [12], in test [13], in test [14], in test [15] and in [17] was “inactive” each time. Further, the Potency result in test [18] and in [19] was “inactive” each time. Moreover, the max response in test [5] is 1.51% (inactive) and 1.72% (inactive) and 1.47% (inactive).

As to `CCCCOC(=O)CCCCCCCCC(=O)OCCCC`, the compound was classed as inactive in [1], in [4] and in test [8]. In addition, the Potency result in test [2], in [3], in test [6], in test [7], in test [9] and in test [10] was “inactive” throughout. The Potency entry in test [20], in [11], in [12], in test [13], in test [14] and in test [15] was “inactive” in each case. The Potency entry in [17], in test [18] and in test [19] was “inactive” each time. Moreover, the max response in test [5] is 14.7% (inactive) and 5.35% (inactive).
